# Source: PubChem BioAssay
# MITF inh – MITF inhibitors, primary screen, biochemical, AlphaScreen, human; AlphaScreen MITF homodimerization, bead proximity signal; inhibition, % at 2.6 µM; 650,000 tested, 0.91% active; in the data active = inhibition above about 50%;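 note: 0% = vehicle wells with protein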
# Target sequence (O75030 whole entry, looked up): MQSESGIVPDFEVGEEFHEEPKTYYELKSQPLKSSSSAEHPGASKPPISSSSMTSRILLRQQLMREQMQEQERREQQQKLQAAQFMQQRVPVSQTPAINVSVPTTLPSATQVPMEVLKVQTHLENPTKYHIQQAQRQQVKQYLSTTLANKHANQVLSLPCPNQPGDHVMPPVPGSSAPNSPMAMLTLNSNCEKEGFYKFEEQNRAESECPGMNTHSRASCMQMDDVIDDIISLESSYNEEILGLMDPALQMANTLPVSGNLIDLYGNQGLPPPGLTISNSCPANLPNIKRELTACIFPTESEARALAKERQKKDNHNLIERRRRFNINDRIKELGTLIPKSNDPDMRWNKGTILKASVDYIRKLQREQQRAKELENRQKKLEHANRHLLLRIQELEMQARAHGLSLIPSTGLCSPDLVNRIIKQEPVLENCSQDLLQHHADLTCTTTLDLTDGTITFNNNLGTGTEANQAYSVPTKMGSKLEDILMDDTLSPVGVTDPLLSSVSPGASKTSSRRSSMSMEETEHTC
# TEAD-YAP block – TEAD-YAP interaction inhibition, primary screen, TEAD-YAP interaction inhibitor project, luminescence, HEK-TIYL cells; TEAD-Gal4/YAP UAS-luciferase luminescence; 640,000 tested, 1.4% active; inhibition, % at 9.12 µM; in the data active = inhibition above about 32%;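 note: 0% = median of test compound wells and 100% = reference inhibitor wells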
# GPR151 ag – activators of human GPR151, primary screen, cell-based, PathHunter beta-arrestin, luminescence. PathHunter beta-arrestin GPR151 cells. activation, % at 11.2 µM. 650,000 tested, 1% active. AID 1508602, 2020; in the data active = activation above about 4.9%;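 note: 0% = median of compound wells and 100% = cells with positive control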
# FBW7 act – FBW7 E3 ligase activators, primary screen, biochemical, AlphaScreen, human; F-box/WD repeat-containing protein 7 (Homo sapiens), Q969H0; AlphaScreen FBW7–phospho-cyclin E peptide binding, activator screen; normalized activity (activation), % at 26.1 µM; 650,000 tested, 0.13% active; in the data active = normalized activity above about 1.9%;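 note: purified mutant Fbw7 with reduced substrate affinity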
# * marks the source's active call; other numbers are inactive results; . = no result given. An excerpt weighted towards active compounds, which were near 3.5% of everything screened.
SMILES,MITF inh,TEAD-YAP block,GPR151 ag,FBW7 act
O=[N+]([O-])c1ccc(Nc2nccs2)c([N+](=O)[O-])c1,5.3,58.5*,-1.4,-0.1
CC(C)C(NC(=O)CN(c1ccccc1Br)S(C)(=O)=O)C(C)C,21.5,-13.6,-0.3,2.4*
CCCNc1nc(Nc2ccccn2)nc2c1ncn2-c1ccsc1,9.3,61.7*,-1.1,0.3
COc1ccc(-c2cc(-c3c(O)ccc4ccccc34)[nH]n2)cc1,4.5,88.6*,2.3,0.1
CCc1ccc(/C=N\NC(=O)Cc2cccs2)cc1,7.5,-44.7,0.4,0.0
O=C(CCCCC(=O)N/N=C/c1ccccc1O)N/N=C/c1ccccc1O,7.1,40.0*,0.9,-0.6
Cc1ccc(/C=C2\CS/C(=C\c3ccc(C)o3)C2=O)o1,66.8*,-8.9,1.0,-0.7
CC1(Cc2ccccc2)C(=O)Nc2ccc(-c3cccnc3)cc21 (stereo unspecified),8.2,18.1,0.1,0.0
CCCCN(CC)S(=O)(=O)c1ccccc1[N+](=O)[O-],7.8,47.1*,0.9,-0.2
CCN(c1ccccc1)S(=O)(=O)c1cc(C(=O)Nc2ccc(Br)cc2)ccc1F,6.2,4.0,-0.4,0.0
O=C(Cn1c(=O)[nH]c2ccccc21)NCc1ccc2c(c1)OCO2,5.6,74.5*,-5.8,0.1
OCCNc1nc(N2CCN(c3ccccn3)CC2)nc2c1ncn2-c1ccsc1,13.3,50.9*,-2.1,0.1
Nc1nc2c([nH]c(=O)n2[C@H]2C[C@H](O)[C@@H](CO)O2)c(=O)[nH]1,-7.0,.,2.1,.
CC(=O)c1ccccc1OCc1ccccc1C,7.2,5.2,0.2,2.6*
COc1ccc(/C=N/n2cnnc2)cc1COc1ccccc1F,10.8,12.1,-0.4,0.1
Cc1onc(-c2ccccc2Cl)c1C(=O)NC(CCC(N)=O)C(=O)O (stereo unspecified),15.2,13.3,-1.5,1.8
COc1ccc(S(=O)(=O)N2c3ccc(Br)cc3C(C)=CC2(C)C)cc1,5.5,55.2*,-0.1,-0.1
c1ccc(CN2CCN(c3ncccn3)CC2)nc1,13.7,-1.6,-2.6,0.8
Cc1cc(=O)[nH]c(NC2CCN(C(=O)N3c4ccccc4Sc4ccccc43)CC2)n1,-0.9,56.3*,-1.0,-0.1
Cn1c(=O)[nH]c(=O)c2c1ncn2CC(=O)NN,5.2,-5.7,-0.7,2.4*
COc1ccc(C2NC(=O)NC(C)=C2C(=O)OCc2ccc3c(c2)OCO3)cc1 (stereo unspecified),-4.2,67.3*,0.8,-0.1
COc1ccc(/C=N/NC(=O)c2cccc(Br)c2)cc1,2.8,-66.0,-0.3,-0.1
O=C(COc1ccc(F)cc1)Nc1ccc2c(c1)C(=O)NCCO2,8.5,41.5*,0.6,0.0
CC(C)(C)C(=O)Nc1ccc2oc(-c3cncc(Br)c3)nc2c1,7.5,34.7*,1.5,0.3
COc1ccc(/C=C/C(=O)N2CCc3ccccc32)cc1,7.6,74.1*,-7.0,0.0
SMILES,MITF inh,TEAD-YAP block,GPR151 ag,FBW7 act
CCc1ccc(-n2c(=S)sc3c(=O)[nH]c(SCC(=O)N4CCCC4)nc32)cc1,-1.2,-0.9,0.2,0.0
Cc1ccc(-c2csc(NC(=O)c3ccc(S(=O)(=O)N(C)C)cc3)n2)c(C)c1,2.7,35.3*,2.6,0.1
O=C(CSc1nc2ccc([N+](=O)[O-])cc2[nH]1)Nc1ccc(F)c(F)c1,0.4,68.5*,0.2,-0.1
CCOC(=O)c1ccccc1NC(=O)Cn1c(-c2nonc2N)nc2ccccc21,2.2,52.0*,0.4,0.0
CCOc1cc(C(Nc2cc(C)ccn2)c2ccc3cccnc3c2O)ccc1OCc1ccccc1 (stereo unspecified),7.1,80.3*,-0.1,-0.1
COc1cc(-c2nn3cc(-c4ccccc4)nc3s2)cc(OC)c1OC,4.7,-29.8,-0.3,0.7
Cc1cc2nnc(SCC(=O)NCCc3ccccc3)n2c(N)n1,-3.3,-9.7,1.0,-0.3
O=C(N/N=C/c1ccc(O)c(O)c1O)c1sc2ccccc2c1Cl,60.8*,-0.8,-1.0,-0.7
COc1ccc(C2CC(=O)C3=C(C2)NC(C)=C(C(=O)OC2CCCC2)C3c2ccccc2F)cc1OC (stereo unspecified),-15.6,47.9*,-0.6,0.0
COc1ccc(CCNc2nc(-c3ccc(OC)nc3)nc3c2ncn3-c2ccsc2)cc1,-7.0,46.1*,-0.3,0.0
CCSCCOC(=O)C1=C(C)NC2=C(C(=O)CC(C)(C)C2)C1c1ccc2c(c1)OCO2 (stereo unspecified),8.8,0.5,2.7,0.2
COc1cc(/C=N/NC(=O)CC2C(=O)NN=C2C)cc(OC)c1OC(C)=O (stereo unspecified),0.4,2.0,0.8,0.0
Nc1c(Cl)ncnc1N1CCOCC1,18.3,6.6,0.1,0.0
COc1ccc(NC(=S)Nc2ccc(S(N)(=O)=O)cc2)c(OC)c1,3.1,-4.1,-0.4,0.1
O=S(=O)(c1cc(Br)ccc1Br)N1CCN(Cc2ccccc2)CC1,8.1,3.8,-1.7,0.4
OCc1ccccc1-c1cnn2c(NCc3cccs3)ccnc12,-9.7,62.7*,-0.9,-0.1
O=C(O)/C=C/c1cc(Cl)c2c(c1)OCO2,-3.0,-8.5,-0.9,0.1
Cc1ccc(NC(=O)CSc2nnc(-c3cccc(F)c3)c(-c3cccc(F)c3)n2)cc1Cl,19.7,-8.3,0.7,0.7
O=C(N/N=C/c1ccc(N2CCOCC2)o1)c1ccccc1,15.5,-32.0,0.1,0.1
Cc1cccc(CSc2nnc(CNC(=O)c3ccccc3)o2)c1,5.8,7.8,0.5,-0.1
CONC(=O)c1cnc2scc(-c3ccc(C)cc3)n2c1=O,-0.9,-1.6,-0.2,0.2
CC(Oc1cccc2ccccc12)C(=O)N/N=C/c1cc([N+](=O)[O-])ccc1O (stereo unspecified),18.8,36.9*,2.3,0.1
COc1ccc(N=C2NC(=O)/C(=C/c3c(OC)ccc4ccccc34)S2)cc1,-2.4,36.2*,-0.8,0.0
Nc1cc(N2CCOCC2)c2nonc2c1[N+](=O)[O-],3.2,3.0,1.1,0.2
c1cn2c(-c3ccoc3)cnc2c(Nc2ccc3[nH]ccc3c2)n1,-2.8,81.1*,-3.3,0.0
O=C(CNc1cccc2ccccc12)N/N=C/c1cc(Br)ccc1O,8.8,33.5*,0.2,-0.3
COCCOC(=O)c1[nH]c2c(c1C)C(=O)CC(c1ccc(Cl)cc1)C2 (stereo unspecified),-1.5,-32.8,2.8,0.4
NC(=O)c1ccccc1NC(=O)C1C2C=CC(C2)C1C(=O)O (stereo unspecified),12.7,1.4,-0.3,0.1
COc1ccc(/C=C2\SC(=O)NC2=Nc2ccc(C)cc2)c(OC)c1,-3.7,57.6*,0.9,-0.2
COc1ccc(CCNc2nc(N3CCCC3CO)nc3c2ncn3-c2ccccc2)cc1 (stereo unspecified),8.6,8.0,-2.3,-0.1
